# Test results reported in PMC11062922 (Nature Chemical Biology, 2023).
# Read-outs that look alike come from different tables or passages of the source.
# Columns and labels:
# Settings in all cases: read-out: apparent Kd, n = 1
# MAP2K2 = system: MAP2K2
# MAP2K6 = system: MAP2K6
# MAP4K2 = system: MAP4K2
# [1] = compound concentrations:100 nM and 1000 nM (sheet 'Lestaurtinib' of Supplementary Table 1),run:Lestaurtinib_02752_R3,Plate:MR025
# [2] = compound concentrations:100 nM and 1000 nM (sheet 'Lestaurtinib' of Supplementary Table 1),run:Lestaurtinib_02765_R1,Plate:MR026
# [3] = compound concentrations:100 nM and 1000 nM (sheet 'Lestaurtinib' of Supplementary Table 1),run:Lestaurtinib_02768_R1,Plate:MR028
# [4] = compound concentrations:100 nM and 1000 nM (sheet 'Lestaurtinib' of Supplementary Table 1),run:Lestaurtinib_02795_R1,Plate:MR022
# [5] = compound concentrations:100 nM and 1000 nM (sheet 'Lestaurtinib' of Supplementary Table 1),run:Lestaurtinib_02802_R2,Plate:MR029
# [6] = compound concentrations:100 nM and 1000 nM (sheet 'Lestaurtinib' of Supplementary Table 1),run:Lestaurtinib_02802_R3,Plate:MR029
# [7] = compound concentrations:100 nM and 1000 nM (sheet 'Lestaurtinib' of Supplementary Table 1),run:Lestaurtinib_03252_R2,Plate:MR032
# [8] = compound concentrations:100 nM and 1000 nM (sheet 'Lestaurtinib' of Supplementary Table 1),run:Lestaurtinib_02339_R2,Plate:MR001
# [9] = compound concentrations:100 nM and 1000 nM (sheet 'Lestaurtinib' of Supplementary Table 1),run:Lestaurtinib_02364_R2,Plate:MR002
substance,measurement,setting,value
Lestaurtinib,potency estimated from few doses,MAP2K2; [1],1310 nM
same,potency estimated from few doses,MAP2K2; [2],722 nM
same,potency estimated from few doses,"MAP2K2; compound concentrations:100 nM and 1000 nM (sheet 'Lestaurtinib' of Supplementary Table 1),run:Lestaurtinib_02766_R2,Plate:MR027",959 nM
same,potency estimated from few doses,"MAP2K2; compound concentrations:100 nM and 1000 nM (sheet 'Lestaurtinib' of Supplementary Table 1),run:Lestaurtinib_02766_R3,Plate:MR027",1320 nM
same,potency estimated from few doses,MAP2K2; [3],1590 nM
same,potency estimated from few doses,MAP2K2; [4],925 nM
same,potency estimated from few doses,"MAP2K2; compound concentrations:100 nM and 1000 nM (sheet 'Lestaurtinib' of Supplementary Table 1),run:Lestaurtinib_02795_R2,Plate:MR022",722 nM
same,potency estimated from few doses,MAP2K2; [5],958 nM
same,potency estimated from few doses,MAP2K2; [6],1490 nM
same,potency estimated from few doses,"MAP2K2; compound concentrations:100 nM and 1000 nM (sheet 'Lestaurtinib' of Supplementary Table 1),run:Lestaurtinib_02896_R2,Plate:MR030",744 nM
same,potency estimated from few doses,"MAP2K2; compound concentrations:100 nM and 1000 nM (sheet 'Lestaurtinib' of Supplementary Table 1),run:Lestaurtinib_02896_R3,Plate:MR030",804 nM
same,potency estimated from few doses,"MAP2K2; compound concentrations:100 nM and 1000 nM (sheet 'Lestaurtinib' of Supplementary Table 1),run:Lestaurtinib_03172_R3,Plate:MR031",475 nM
same,potency estimated from few doses,MAP2K2; [7],790 nM
same,potency estimated from few doses,"MAP2K2; compound concentrations:100 nM and 1000 nM (sheet 'Lestaurtinib' of Supplementary Table 1),run:Lestaurtinib_03260_R2,Plate:MR033",1600 nM
same,potency estimated from few doses,MAP2K6; [8],162 nM
same,potency estimated from few doses,"MAP2K6; compound concentrations:100 nM and 1000 nM (sheet 'Lestaurtinib' of Supplementary Table 1),run:Lestaurtinib_02339_R3,Plate:MR001",96.9 nM
same,potency estimated from few doses,MAP2K6; [9],135 nM
same,potency estimated from few doses,"MAP2K6; compound concentrations:100 nM and 1000 nM (sheet 'Lestaurtinib' of Supplementary Table 1),run:Lestaurtinib_02367_R1,Plate:MR003",158 nM
same,potency estimated from few doses,"MAP2K6; compound concentrations:100 nM and 1000 nM (sheet 'Lestaurtinib' of Supplementary Table 1),run:Lestaurtinib_02367_R2,Plate:MR003",190 nM
same,potency estimated from few doses,"MAP2K6; compound concentrations:100 nM and 1000 nM (sheet 'Lestaurtinib' of Supplementary Table 1),run:Lestaurtinib_02367_R3,Plate:MR003",165 nM
same,potency estimated from few doses,"MAP2K6; compound concentrations:100 nM and 1000 nM (sheet 'Lestaurtinib' of Supplementary Table 1),run:Lestaurtinib_02381_R1,Plate:MR004",175 nM
same,potency estimated from few doses,"MAP2K6; compound concentrations:100 nM and 1000 nM (sheet 'Lestaurtinib' of Supplementary Table 1),run:Lestaurtinib_02407_R2,Plate:MR005",137 nM
same,potency estimated from few doses,"MAP2K6; compound concentrations:100 nM and 1000 nM (sheet 'Lestaurtinib' of Supplementary Table 1),run:Lestaurtinib_02422_R3,Plate:MR006",151 nM
same,potency estimated from few doses,"MAP2K6; compound concentrations:100 nM and 1000 nM (sheet 'Lestaurtinib' of Supplementary Table 1),run:Lestaurtinib_02437_R1,Plate:MR007",184 nM
same,potency estimated from few doses,"MAP2K6; compound concentrations:100 nM and 1000 nM (sheet 'Lestaurtinib' of Supplementary Table 1),run:Lestaurtinib_02437_R2,Plate:MR007",189 nM
same,potency estimated from few doses,"MAP2K6; compound concentrations:100 nM and 1000 nM (sheet 'Lestaurtinib' of Supplementary Table 1),run:Lestaurtinib_02437_R3,Plate:MR007",22.9 nM
same,potency estimated from few doses,"MAP2K6; compound concentrations:100 nM and 1000 nM (sheet 'Lestaurtinib' of Supplementary Table 1),run:Lestaurtinib_02438_R3,Plate:MR008",132 nM
same,potency estimated from few doses,"MAP2K6; compound concentrations:100 nM and 1000 nM (sheet 'Lestaurtinib' of Supplementary Table 1),run:Lestaurtinib_02443_R2,Plate:MR009",140 nM
same,potency estimated from few doses,"MAP2K6; compound concentrations:100 nM and 1000 nM (sheet 'Lestaurtinib' of Supplementary Table 1),run:Lestaurtinib_02473_R1,Plate:MR010",176 nM
same,potency estimated from few doses,"MAP2K6; compound concentrations:100 nM and 1000 nM (sheet 'Lestaurtinib' of Supplementary Table 1),run:Lestaurtinib_02473_R2,Plate:MR010",144 nM
same,potency estimated from few doses,"MAP2K6; compound concentrations:100 nM and 1000 nM (sheet 'Lestaurtinib' of Supplementary Table 1),run:Lestaurtinib_02482_R1,Plate:MR011",212 nM
same,potency estimated from few doses,"MAP2K6; compound concentrations:100 nM and 1000 nM (sheet 'Lestaurtinib' of Supplementary Table 1),run:Lestaurtinib_02482_R3,Plate:MR011",254 nM
same,potency estimated from few doses,"MAP2K6; compound concentrations:100 nM and 1000 nM (sheet 'Lestaurtinib' of Supplementary Table 1),run:Lestaurtinib_02487_R1,Plate:MR012",142 nM
same,potency estimated from few doses,"MAP2K6; compound concentrations:100 nM and 1000 nM (sheet 'Lestaurtinib' of Supplementary Table 1),run:Lestaurtinib_02487_R2,Plate:MR012",190 nM
same,potency estimated from few doses,"MAP2K6; compound concentrations:100 nM and 1000 nM (sheet 'Lestaurtinib' of Supplementary Table 1),run:Lestaurtinib_02487_R3,Plate:MR012",157 nM
same,potency estimated from few doses,"MAP2K6; compound concentrations:100 nM and 1000 nM (sheet 'Lestaurtinib' of Supplementary Table 1),run:Lestaurtinib_02496_R1,Plate:MR013",146 nM
same,potency estimated from few doses,"MAP2K6; compound concentrations:100 nM and 1000 nM (sheet 'Lestaurtinib' of Supplementary Table 1),run:Lestaurtinib_02496_R2,Plate:MR013",132 nM
same,potency estimated from few doses,"MAP2K6; compound concentrations:100 nM and 1000 nM (sheet 'Lestaurtinib' of Supplementary Table 1),run:Lestaurtinib_02566_R1,Plate:MR014",207 nM
same,potency estimated from few doses,"MAP2K6; compound concentrations:100 nM and 1000 nM (sheet 'Lestaurtinib' of Supplementary Table 1),run:Lestaurtinib_02566_R2,Plate:MR014",121 nM
same,potency estimated from few doses,"MAP2K6; compound concentrations:100 nM and 1000 nM (sheet 'Lestaurtinib' of Supplementary Table 1),run:Lestaurtinib_02572_R2,Plate:MR015",149 nM
same,potency estimated from few doses,"MAP2K6; compound concentrations:100 nM and 1000 nM (sheet 'Lestaurtinib' of Supplementary Table 1),run:Lestaurtinib_02572_R3,Plate:MR015",193 nM
same,potency estimated from few doses,"MAP2K6; compound concentrations:100 nM and 1000 nM (sheet 'Lestaurtinib' of Supplementary Table 1),run:Lestaurtinib_02577_R2,Plate:MR016",158 nM
same,potency estimated from few doses,"MAP2K6; compound concentrations:100 nM and 1000 nM (sheet 'Lestaurtinib' of Supplementary Table 1),run:Lestaurtinib_02584_R3,Plate:MR017",243 nM
same,potency estimated from few doses,"MAP2K6; compound concentrations:100 nM and 1000 nM (sheet 'Lestaurtinib' of Supplementary Table 1),run:Lestaurtinib_02601_R1,Plate:MR018",172 nM
same,potency estimated from few doses,"MAP2K6; compound concentrations:100 nM and 1000 nM (sheet 'Lestaurtinib' of Supplementary Table 1),run:Lestaurtinib_02601_R3,Plate:MR018",321 nM
same,potency estimated from few doses,"MAP2K6; compound concentrations:100 nM and 1000 nM (sheet 'Lestaurtinib' of Supplementary Table 1),run:Lestaurtinib_02606_R2,Plate:MR019",140 nM
same,potency estimated from few doses,"MAP2K6; compound concentrations:100 nM and 1000 nM (sheet 'Lestaurtinib' of Supplementary Table 1),run:Lestaurtinib_02606_R3,Plate:MR019",180 nM
same,potency estimated from few doses,"MAP2K6; compound concentrations:100 nM and 1000 nM (sheet 'Lestaurtinib' of Supplementary Table 1),run:Lestaurtinib_02624_R2,Plate:MR020",154 nM
same,potency estimated from few doses,"MAP2K6; compound concentrations:100 nM and 1000 nM (sheet 'Lestaurtinib' of Supplementary Table 1),run:Lestaurtinib_02624_R3,Plate:MR020",149 nM
same,potency estimated from few doses,"MAP2K6; compound concentrations:100 nM and 1000 nM (sheet 'Lestaurtinib' of Supplementary Table 1),run:Lestaurtinib_02724_R1,Plate:MR021",141 nM
same,potency estimated from few doses,"MAP2K6; compound concentrations:100 nM and 1000 nM (sheet 'Lestaurtinib' of Supplementary Table 1),run:Lestaurtinib_02724_R2,Plate:MR021",113 nM
same,potency estimated from few doses,"MAP2K6; compound concentrations:100 nM and 1000 nM (sheet 'Lestaurtinib' of Supplementary Table 1),run:Lestaurtinib_02724_R3,Plate:MR021",151 nM
same,potency estimated from few doses,"MAP2K6; compound concentrations:100 nM and 1000 nM (sheet 'Lestaurtinib' of Supplementary Table 1),run:Lestaurtinib_02741_R1,Plate:MR023",92.6 nM
same,potency estimated from few doses,"MAP2K6; compound concentrations:100 nM and 1000 nM (sheet 'Lestaurtinib' of Supplementary Table 1),run:Lestaurtinib_02741_R2,Plate:MR023",113 nM
same,potency estimated from few doses,"MAP2K6; compound concentrations:100 nM and 1000 nM (sheet 'Lestaurtinib' of Supplementary Table 1),run:Lestaurtinib_02741_R3,Plate:MR023",130 nM
same,potency estimated from few doses,"MAP2K6; compound concentrations:100 nM and 1000 nM (sheet 'Lestaurtinib' of Supplementary Table 1),run:Lestaurtinib_02748_R2,Plate:MR024",231 nM
same,potency estimated from few doses,"MAP2K6; compound concentrations:100 nM and 1000 nM (sheet 'Lestaurtinib' of Supplementary Table 1),run:Lestaurtinib_02748_R3,Plate:MR024",190 nM
same,potency estimated from few doses,MAP2K6; [1],175 nM
same,potency estimated from few doses,MAP2K6; [2],218 nM
same,potency estimated from few doses,"MAP2K6; compound concentrations:100 nM and 1000 nM (sheet 'Lestaurtinib' of Supplementary Table 1),run:Lestaurtinib_02765_R2,Plate:MR026",200 nM
same,potency estimated from few doses,"MAP2K6; compound concentrations:100 nM and 1000 nM (sheet 'Lestaurtinib' of Supplementary Table 1),run:Lestaurtinib_02765_R3,Plate:MR026",115 nM
same,potency estimated from few doses,MAP2K6; [3],183 nM
same,potency estimated from few doses,MAP2K6; [4],143 nM
same,potency estimated from few doses,MAP2K6; [5],180 nM
same,potency estimated from few doses,MAP2K6; [6],440 nM
same,potency estimated from few doses,"MAP2K6; compound concentrations:100 nM and 1000 nM (sheet 'Lestaurtinib' of Supplementary Table 1),run:Lestaurtinib_03172_R1,Plate:MR031",154 nM
same,potency estimated from few doses,MAP2K6; [7],296 nM
same,potency estimated from few doses,"MAP2K6; compound concentrations:100 nM and 1000 nM (sheet 'Lestaurtinib' of Supplementary Table 1),run:Lestaurtinib_03260_R1,Plate:MR033",161 nM
same,potency estimated from few doses,"MAP2K6; compound concentrations:100 nM and 1000 nM (sheet 'Lestaurtinib' of Supplementary Table 1),run:Lestaurtinib_03260_R3,Plate:MR033",140 nM
same,potency estimated from few doses,"MAP4K2; compound concentrations:100 nM and 1000 nM (sheet 'Lestaurtinib' of Supplementary Table 1),run:Lestaurtinib_02339_R1,Plate:MR001",329 nM
same,potency estimated from few doses,MAP4K2; [8],231 nM
same,potency estimated from few doses,"MAP4K2; compound concentrations:100 nM and 1000 nM (sheet 'Lestaurtinib' of Supplementary Table 1),run:Lestaurtinib_02364_R1,Plate:MR002",180 nM
same,potency estimated from few doses,MAP4K2; [9],196 nM
